Structures are written as SMILES. Hit rate of the full screen: of about 270,000 compounds, about 20 (0.007%) were called active. Calls follow the shape of the dose curve; as a rule, active = well fitted inhibition curve with a large enough effect; inconclusive = small, poorly fitted or top-dose-only effect, or effect the other way; inactive = flat fitted curve, though single readings scatter. Only a sample is shown.
% is scaled to controls: 0 for no effect and ±100 for the full control effect.

Sequence of Galactokinase (Homo sapiens) (P51570 whole entry, looked up): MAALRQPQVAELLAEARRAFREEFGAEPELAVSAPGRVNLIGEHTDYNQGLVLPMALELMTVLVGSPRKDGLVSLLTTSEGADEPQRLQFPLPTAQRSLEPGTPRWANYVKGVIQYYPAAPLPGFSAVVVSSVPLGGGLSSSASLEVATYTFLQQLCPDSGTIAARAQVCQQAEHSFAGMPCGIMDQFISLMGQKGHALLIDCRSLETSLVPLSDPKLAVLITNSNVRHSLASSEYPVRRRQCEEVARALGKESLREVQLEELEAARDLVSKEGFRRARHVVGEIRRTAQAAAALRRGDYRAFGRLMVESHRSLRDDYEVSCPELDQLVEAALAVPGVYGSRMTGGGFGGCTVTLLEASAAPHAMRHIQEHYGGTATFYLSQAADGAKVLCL

This test concerns the target Galactokinase (Homo sapiens) (UniProt P51570). Kind of test: qHTS Assay for Inhibitors of Human Galactokinase (GALK). The following applies: Purified GALK, Kinase-Glo residual ATP luminescence; series mostly up to 57.5 µM; activity change, negative = inhibition: at the top concentration. An excerpt:
NIH Molecular Libraries Probe Production Centers Network [MLPCN] NIH Chemical Genomics Center [NCGC] MLPCN Grant: R03 MH085689-01 Assay Submitter (PI): Kent Lai (University of Utah School of Medicine, 50 N Mario Capecchi Drive, Salt Lake City, UT 84132) NCGC Assay Overview: Inherited deficiency of galactose-1-phosphate uridyltransferase (GALT) can result in a potentially lethal disorder called Classic Galactosemia (OMIM 230400). Several lines of evidence indicate that an elevated level of galactose-1-phosphate (gal-1-p), the product of galactokinase (GALK), is a major, if not sole, pathogenic mechanism in patients with classic galactosemia. Therefore, finding inhibitors of GALK is a potential novel therapy for this inherent metabolic disease and is the long term goal of this project. GALK (provided by the assay submitter) was assayed using ATP and D-(+)-Galactose (Sigma-Aldrich cat# G0750) as substrates. Promega Kinase-Glo Plus (cat# V3774) technology was used to detect the residual ATP following kinetic reaction. Briefly, the Kinase-Glo Plus contains Ultra-Glo [2] luciferase and D-luciferin which generates a bioluminescence signal from the remaining ATP.
NCGC Assay Protocol Summary: Three uL/well of ATP-buffer solution (35 uM ATP, 20mM HEPES pH8.0, 5 mM MgCl2, 60 mM NaCl, 1 mM DTT, 0.01% BSA final concentration) was dispensed into 1536-well, assay plates (Greiner, solid white medium-binding plates) with Aurora Discovery BioRAPTR Flying Reagent Dispenser (FRD; Beckton-Dickenson). Compound solution (23 nL) was transferred to the assay plate using the Kalypsys 1536-pin tool. One uL/well GALK-galactose solution (5 nM GALK, 100 uM galactose, 20 mM HEPES pH8.0, 5 mM MgCl2, 60 mM NaCl, 1 mM DTT, 0.01% BSA final concentration) was then added using the FRD yielding a total kinase reaction volume of 4 uL/ well. After 1 hour of room temperature incubation, 4 uL Kinase-Glo Plus reagent was added for a final assay volume of 8 uL/ well. Luminescence was detected with the ViewLux plate reader (Perkin Elmer, Waltham, MA) after 10 min incubation using a 1 sec exposure time and 2x binning.
On the technique in general: qHTS replaces the single test concentration by a dilution series.
Turning to `CCOC(=O)C(Cc1ccc(N)cc1)N1C(=O)c2ccccc2C1=O` (stereo not drawn), the “activity change, negative = inhibition” value is -2.49% (inactive).
The same measure for `COc1ccccc1N1CCN(/N=C/c2ccc(O)cc2O)CC1`: 0.0195% (inactive).
As to `CC(=O)N[C@@H](C)C(=O)N1CCC(n2nccc2NC(=O)CCCc2ccccc2)CC1`, the “activity change, negative = inhibition” value was -8.5% (inactive).
The same measure for `COc1ccc(C(=O)NCCSc2ccccc2C)cc1`: 2.87% (inactive); for `CCOCc1nnc(NC(=O)CCS(=O)(=O)Cc2ccccc2)s1`: 17.2% (inactive); for `CCC(=O)Nc1ccc(-c2ccc(N3CCCCC3)nn2)cc1`: 6.79% (inactive).
On to `COc1ccc(-c2csc3ncnc(N4CCN(S(=O)(=O)c5ccccc5C#N)CC4)c23)cc1`, for which the “activity change, negative = inhibition” value is -1.81% (inactive).
For `CC(=O)Nc1ccc(S(=O)(=O)Nc2cc(C)cn(Cc3ccc(C)cc3)c2=O)cc1`, the “activity change, negative = inhibition” value was -2.01% (inactive).
On to `COc1ccc(CN2CCCC(N3CCc4ccccc4C3)C2)c(O)c1` (stereo not drawn), for which the “activity change, negative = inhibition” value is 3.61% (inactive).
Turning to `CC1CCN(S(=O)(=O)c2ccc3c(c2)n(C)c(=O)n3C)CC1`, the “activity change, negative = inhibition” value is 1.48% (inactive).
With `Cc1ccccc1Nc1nc(-c2cccnc2)cs1`, the “activity change, negative = inhibition” value was 4.19% (inactive).
As for `CC1=NN(C(N)=S)C(=O)C1N=Nc1cc(Cl)ccc1Cl` (stereo not drawn), the “activity change, negative = inhibition” value is -1.93% (inactive).
The same measure for `CC(C)(C)c1ccc(SCCc2ccncc2)cc1`: 2.38% (inactive); for `O=C(/C=C/c1ccc([N+](=O)[O-])o1)NNC(=O)c1ccc(F)cc1`: 4.88% (inactive); for `CC(C)(C)C(=O)NC1CC2CCCC(C1)N2C(=O)Nc1ccccc1F` (stereo not drawn): -7.57% (inactive).
For the compound `Cc1cc(C)c2nc(N(CCN(C)C)C(=O)/C=C/c3cccs3)sc2c1`, the “activity change, negative = inhibition” value is 0.912% (inactive).
The same measure for `COc1ccc(C(=O)O/N=C(\N)c2ccccn2)cc1[N+](=O)[O-]`: 4.35% (inactive); for `CS(=O)(=O)N1CCN(C(=O)CSc2ccccc2)CC1`: 1.25% (inactive).
The same measure for `CCC(C)c1ccc(NC(=S)N2CCCC2)cc1` (stereo not drawn): -5.24% (inactive); for `O=C(CN1CCN(c2cccc(Cl)c2)CC1)Nc1ccc(S(=O)(=O)N2CCOCC2)cc1`: 6.53% (inactive); for `CCc1ccccc1NC(=O)c1ccc2snnc2c1`: 3.35% (inactive).
As for `CN(c1ccc(O)cc1)c1nc(-c2cccnc2)cs1`, the “activity change, negative = inhibition” value is 4.72% (inactive).
In the case of `Cc1ccc(C(=O)Nc2nnc(C3=COCCO3)o2)cc1C`, the “activity change, negative = inhibition” value was 1.42% (inactive).
The same measure for `CCN1CCN(c2sc(S(C)(=O)=O)nc2S(=O)(=O)c2ccc(Cl)cc2)CC1`: -4.5% (inactive); for `Cc1cccc(Nc2nc(-c3ccccc3)cs2)n1`: -8.33% (inactive).
On to `COc1ccc(/C=C(\C#N)c2c[nH]c3ccccc23)cc1`, for which the “activity change, negative = inhibition” value was -9.3% (inactive).
The same measure for `COc1ccc(CCc2nc(-c3cccs3)no2)cc1`: 8.36% (inactive).
The same measure for `O=C(Nc1ncc([N+](=O)[O-])s1)C1COc2ccccc2O1` (stereo not drawn): -1.73% (inactive); for `COCCN1C(=O)N(c2ccc(Cl)cc2)C(=O)C1CC(=O)Nc1cc(OC)cc(OC)c1` (stereo not drawn): -3.36% (inactive).
Turning to `Cc1c(C)n(Cc2ccc(Cl)cc2)c2ccc(C(=O)NCCCN3CCOCC3)cc12`, the “activity change, negative = inhibition” value was 0.0996% (inactive).
Take `Cc1cccc2sc(N(CCCN(C)C)C(=O)CCS(=O)(=O)c3ccccc3)nc12`: the “activity change, negative = inhibition” value is -3.45% (inactive).
As for `O=C(c1ccco1)N1CCN(C(=O)c2cc(-c3ccccc3F)no2)CC1`, the “activity change, negative = inhibition” value was -2.53% (inactive).
The same measure for `CCOC(=O)c1csc(CCNC(=O)c2oc3c(Cl)cc(C)cc3c2C)n1`: 1.74% (inactive).
Regarding `COc1ccc(NC(=O)C/C(C)=N/NC(=O)c2cnccn2)cc1Cl`, the “activity change, negative = inhibition” value was -0.29% (inactive).
Regarding `COc1ccc(/C=N/Nc2ccccc2C(=O)O)cc1`, the “activity change, negative = inhibition” value is 9.98% (inactive).
The same measure for `Cc1ccc(CNC(=O)C(=O)c2cn(CC(=O)N3CCOCC3)c3ccccc23)cc1`: 4.39% (inactive); for `COc1ccc(C)cc1N(CC(=O)N1CCCC1)S(=O)(=O)c1ccccc1`: -1.96% (inactive); for `CC(c1ccccn1)N(C)C(=O)c1ccc2nc(Cc3cccc(Cl)c3)oc2c1` (stereo not drawn): -5.08% (inactive).
Consider `COc1ccc(OC)c(/C(C)=N\NC(=O)c2cc3cc(Cl)ccc3n2C)c1`, for which the “activity change, negative = inhibition” value is -6.12% (inactive).
Take `O=C(O)c1ccccc1NC(=O)c1ccccc1-c1ccccc1C(=O)O`: the “activity change, negative = inhibition” value is -2.67% (inactive).
The same measure for `CCS(=O)(=O)Nc1ccc(C(=O)NCCSc2ccccc2)cc1`: 1.48% (inactive); for `O=C(NCCc1ccc(Cl)cc1)c1cccc(N2CCCC2=O)c1`: 3.57% (inactive); for `Cc1cc(=O)n2nc(N3CCCC(C(=O)NCc4ccc(Cl)cc4)C3)sc2n1` (stereo not drawn): -5.56% (inactive).
The same measure for `Cc1ccc(C)c(S(=O)(=O)N2CCCOC2CNC(=O)C(=O)NC2CCCCC2)c1` (stereo not drawn): 6.08% (inactive); for `COc1ccc(C(=O)CCc2ccccc2O)c(OC)c1`: -3.17% (inactive).
The same measure for `O=C(/C=C/c1ccco1)NC(=S)N1CCCCC1`: 3.47% (inactive); for `CN(Cc1cnccn1)C(=O)c1cc(COc2cccc(C(F)(F)F)c2)on1`: -2.79% (inactive).
`O=C(N/N=C/c1c[nH]c2ccccc12)c1ccccc1O`: the “activity change, negative = inhibition” value is 1.38% (inactive).
Regarding `Oc1ccccc1C1=NN(c2ccccc2)C(c2ccccc2)C1` (stereo not drawn), the “activity change, negative = inhibition” value was -5.98% (inactive).
The same measure for `CCCN1CCn2c3c(c4cc(Br)ccc42)CCCC31` (stereo not drawn): -0.0592% (inactive).
The same measure for `COC(=O)c1cc(NS(=O)(=O)c2ccc3c(c2)c(=O)n(C)c(=O)n3C)cc(C(=O)OC)c1`: 1.26% (inactive); for `CC(=O)c1ccc(S(=O)(=O)NCc2nnnn2-c2ccccc2)cc1`: 0.831% (inactive); for `COc1cccc2[nH]c(C(=O)NCCc3ccccc3)cc12`: -0.172% (inactive).
As for `Cc1cccnc1CC(C)NC(=O)c1cc(COc2cncc(Cl)c2)on1` (stereo not drawn), the “activity change, negative = inhibition” value is -6.26% (inactive).
Take `COc1ccc(N2CCN(C(=O)c3cccs3)CC2)cc1`: the “activity change, negative = inhibition” value is -4.72% (inactive).
Consider `Cc1onc(C(=O)Nc2ccc3c(c2)OCO3)c1[N+](=O)[O-]`, for which the “activity change, negative = inhibition” value was 1.31% (inactive).
The same measure for `C/C(=N\Nc1nncc2ccccc12)c1ccc(Cl)c([N+](=O)[O-])c1`: 7.54% (inactive); for `CC(=O)c1ccc(NC(=O)CCNS(=O)(=O)c2cc(Br)cnc2N)cc1`: 2.1% (inactive).
The same measure for `COc1ccccc1CCNC(=O)c1c(C)nn(CC(C)C)c1Cl`: -1.77% (inactive); for `Cn1c(NC(=O)c2ccccc2)nc2ccccc21`: -2.69% (inactive); for `C=CCNC(=S)/N=c1/ccccn1Cc1ccccc1`: -0.384% (inactive).
`CCCCc1nc2cc(C(=O)N3CCCCC3CCO)ccc2o1` (stereo not drawn): the “activity change, negative = inhibition” value was 6.68% (inactive).
On to `COc1cccc(OCc2cc(C(=O)N3CCN(C(=O)c4ccco4)CC3)no2)c1`, for which the “activity change, negative = inhibition” value was -2.07% (inactive).
For `CCOc1ccc(C2C(C#N)=C(N)N(N(C)C)C3=C2C(=O)CCC3)cc1` (stereo not drawn), the “activity change, negative = inhibition” value is -0.497% (inactive).
In the case of `CC(=O)c1cccc(NC(=O)CN2C(=O)c3cccnc3Oc3ccc(Cl)cc32)c1`, the “activity change, negative = inhibition” value was 5.43% (inactive).
The same measure for `O=C(CN1CCN(S(=O)(=O)c2cc(Cl)ccc2Cl)CC1)c1ccc(O)c(O)c1`: -1.85% (inactive); for `COc1ccccc1CCCNC(=O)C1CCC(=O)N(CCN2CCOCC2)C1` (stereo not drawn): 2.97% (inactive).
The same measure for `COc1ccc(CCNCc2c(-c3ccccc3)n(C)c3ccccc23)cc1`: 0% (inactive); for `CCn1nnnc1SCC(=O)Nc1ccc(N(C)C)cc1`: -1.06% (inactive); for `O=C(CN1CCCCCC1)Nc1ccc(Br)cc1[N+](=O)[O-]`: 3.02% (inactive).
The same measure for `COCCNC(=O)c1ccc2nc(Cc3ccc(OC)c(OC)c3)oc2c1`: -3.43% (inactive); for `CCOc1ccc(C(=O)CCN2CCOCC2)cc1`: 0.333% (inactive); for `O=C(c1cc(COc2ccc(F)c(F)c2)on1)N1CCOCC1`: -0.905% (inactive).
Consider `Cc1cc(Br)ccc1NC(=S)NC1CCCC1`, for which the “activity change, negative = inhibition” value was 0.741% (inactive).
The same measure for `CC(C)c1ccc(NC2CCCN(C(=O)c3ccncc3)C2)cc1` (stereo not drawn): -8.23% (inactive).
For the compound `CC(=O)c1ccc(OC(=O)N2CCOCC2)cc1`, the “activity change, negative = inhibition” value was 4.87% (inactive).
Take `CCC(=O)Nc1ccc2nn(-c3ccc(F)cc3)nc2c1`: the “activity change, negative = inhibition” value was 4.14% (inactive).
Take `C=CCc1cccc(/C=N/NC(=O)COc2ccc(-n3cnnn3)cc2)c1O`: the “activity change, negative = inhibition” value is 5.18% (inactive).
The same measure for `O=C(Cc1cccs1)Nc1ccc([N+](=O)[O-])cc1`: 0% (inactive).
The same measure for `COc1ccc(N2CCN(C3CCCCC3NS(=O)(=O)c3ccccc3)CC2)cc1` (stereo not drawn): -1.23% (inactive); for `CN(C)CCCNC(=S)N1CCC(c2nc3ccccc3[nH]2)CC1`: -1.51% (inactive).
Turning to `COc1ccc(OCc2cc(C(=O)NCC3(C)COC3)no2)c(Cl)c1`, the “activity change, negative = inhibition” value was 2.54% (inactive).
Turning to `O=C(N/C(=C\c1ccc([N+](=O)[O-])cc1)C(=O)N1CCCCC1)c1ccco1`, the “activity change, negative = inhibition” value is 11% (inactive).
The same measure for `c1ccc(-c2ccc(OCCN3CCOCC3)cc2)cc1`: -2.01% (inactive); for `COc1cc(C(=S)N2CCOCC2)cc(OC)c1OC(=O)c1ccc([N+](=O)[O-])cc1[N+](=O)[O-]`: -6.41% (inactive); for `Cc1ccc(-c2noc(C3CCCN(C(=O)c4cccc(Cl)c4)C3)n2)o1` (stereo not drawn): 4.59% (inactive).
The same measure for `C/C(=N\NC(=O)c1ccoc1C)c1ccccc1O`: 3.18% (inactive).
In the case of `Cc1ccc(CNC(=O)C(=O)c2cn(CC(=O)N3CCCC3)c3ccccc23)cc1`, the “activity change, negative = inhibition” value is -2.55% (inactive).

The record behind these values is PubChem BioAssay AID1868 (National Center for Advancing Translational Sciences (NCATS), 2009).
